Among all 5,500 compounds or so, about 2,000 (36%) were called active. Not shown: some 18% with an inconclusive outcome. No stated cut-off is given here; in the data, active means normalized growth mostly below about 0.91 (no sharp cut-off); inconclusive means no clear call, values can overlap the other calls; inactive means mostly above about 0.92. The list shows a part of the results.
Assay: chemical genetic growth profiling, strain panel (AID 1159580);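 further: tested at 20 µM; growth read once vehicle control cultures reached saturation at 30 °C; 1 = growth at the plate median or of vehicle wells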
Conditions: growth OD

Measured: normalized growth

N#CC(c1ccccc1)N1CCCCC1 (stereo not drawn)
inactive: S. cerevisiae deletion strains, locus YAL013W, strain DEP1, stronger effect = lower value 1.04 | S. cerevisiae deletion strains, locus YBR229C, strain ROT2, stronger effect = lower value 0.995 | S. cerevisiae deletion strains, locus YDL101C, strain DUN1, stronger effect = lower value 1 | S. cerevisiae deletion strains, locus YDL134C, strain PPH21, stronger effect = lower value 0.99 | S. cerevisiae deletion strains, locus YDR150W, strain NUM1, stronger effect = lower value 0.964 | S. cerevisiae deletion strains, locus YEL061C, strain CIN8, stronger effect = lower value 1.02 | S. cerevisiae deletion strains, locus YGR078C, strain PAC10, stronger effect = lower value 1 | S. cerevisiae deletion strains, locus YHR030C, strain SLT2, stronger effect = lower value 1.04 | S. cerevisiae deletion strains, locus YHR087W, strain rtc3, stronger effect = lower value 0.995 | S. cerevisiae deletion strains, locus YJR043C, strain POL32, stronger effect = lower value 0.994 | S. cerevisiae deletion strains, locus YJR075W, strain HOC1, stronger effect = lower value 0.984 | S. cerevisiae deletion strains, locus YKL190W, strain CNB1, stronger effect = lower value 0.99 | S. cerevisiae deletion strains, locus YLR039C, strain RIC1, stronger effect = lower value 0.969 | S. cerevisiae deletion strains, locus YLR058C, strain SHM2 (second series), stronger effect = lower value 0.987 | S. cerevisiae deletion strains, locus YLR085C, strain ARP6, stronger effect = lower value 1.02 | S. cerevisiae deletion strains, locus YLR262C, strain YPT6, stronger effect = lower value 1.02 | S. cerevisiae deletion strains, locus YML094W, strain GIM5, stronger effect = lower value 1.02 | S. cerevisiae deletion strains, locus YMR219W, strain ESC1, stronger effect = lower value 1.01 | S. cerevisiae deletion strains, locus YMR263W, strain SAP30, stronger effect = lower value 1.01 | S. cerevisiae deletion strains, locus YMR307W, strain GAS1, stronger effect = lower value 0.928 | S. cerevisiae deletion strains, locus YNL153C, strain GIM3, stronger effect = lower value 1 | S. cerevisiae deletion strains, locus YNL298W, strain CLA4 (second series), stronger effect = lower value 0.985 | S. cerevisiae deletion strains, locus YNL322C, strain KRE1, stronger effect = lower value 1.01 | S. cerevisiae deletion strains, locus YNR030W, strain Alg12, stronger effect = lower value 1 | S. cerevisiae deletion strains, locus YPL055C, strain LGE1, stronger effect = lower value 1.03 | S. cerevisiae deletion strains, locus YPL241C, strain CIN2, stronger effect = lower value 0.975 | S. cerevisiae deletion strains, locus YPR135W, strain CTF4, stronger effect = lower value 1.19 | S. cerevisiae strains, strain wild type, stronger effect = lower value 0.985

Reference: PubChem BioAssay AID1159580 (chemical genetic matrix, 2015)
